The supplement of paper PMC10646978
± gives the standard deviation.

Experiments:
Settings in all cases: modulator concentration 10 µM
[1] = system: RAW-Dual (murine macrophage reporter line); test: NF-kB reporter (SEAP) activity fold change vs agonist alone; higher = enhanced NF-kB activity
Outline: (§1)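 In 384-well plates holding 50 000 RAW-Dual murine macrophage reporter cells per well, compound at 10 μM final was pre-incubated for 1 hour at 37 °C, after which a PRR agonist was added overnight. Supernatant SEAP read with QUANTI-Blue at 620 nm absorbance reported NF-κB, and Lucia luciferase read with QUANTI-Luc luminescence reported IRF. Fold change values come from dividing each reporter signal by the mean of agonist-only control wells on the same plate, averaged over replicate plates with propagated errors.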

[2] = system: RAW-Dual (murine macrophage reporter line); test: IRF reporter (Lucia luciferase) activity fold change vs agonist alone; higher = enhanced IRF activity
Outline: as §1

[3] = system: RAW-Dual (murine macrophage reporter line); test: viability score (confluency relative to resting cells, overnight) (fraction); higher = more viable, active = viable (0.7 or more)
Outline: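 RAW-Dual macrophages in 384-well plates were treated overnight with compound at 10 μM final. IncuCyte imaging recorded confluency, and IncuCyte software built two confluency masks across every imaged well. The viability score expresses confluency relative to resting cells and was judged against a cutoff, which a compound met only if both masks exceeded 70% of resting cells.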

[4] = agonist: CpG ODN 1826 0.5 ug/mL

Row | SMILES | NF-kB reporter [1, 4] | NF-kB reporter ([1]; agonist: LPS 0.1 ug/mL) | NF-kB reporter ([1]; agonist: MPLA […]) | IRF reporter ([2]; agonist: 3'3'-cGAMP 10 ug/mL) | IRF reporter ([2]; agonist: LPS 0.1 ug/mL) | IRF reporter ([2]; agonist: MPLA […]) | viability score [3]
1 | CCCCC(=O)N(Cc1ccc(-c2ccccc2-c2nnn[nH]2)cc1)[C@H](C(=O)O)C(C)C [Prestw-1735] | 1.14 ± 0.14 | 0.992 ± 0.075 | 1.05 ± 0.029 | 0.687 ± 0.03 | 0.705 ± 0.04 | 0.645 ± 0.071 | 0.998 (active)
2 | COC(=O)C1C(c2ccccc2)C(C(=O)Oc2ccc(C(C)=O)cc2)C1c1ccccc1 (stereo unspecified) | 0.895 ± 0.069 | 0.939 ± 0.046 | 1.16 ± 0.1 | 0.908 ± 0.06 | 1.17 ± 0.1 | 1.28 ± 0.15 | 1.02 (active)
3 | NC(=O)c1cccc2cn(-c3ccc([C@@H]4CCCNC4)cc3)nc12 | 0.187 ± 0.014 | 0.573 ± 0.051 | 0.85 ± 0.072 | 0.508 ± 0.051 | 0.559 ± 0.07 | 0.977 ± 0.088 | 0.887 (active)
4 | COCCNCCOc1cc(C)c(Cl)c(C)c1 | 0.908 ± 0.078 | 0.952 ± 0.045 | 0.932 ± 0.085 | 0.947 ± 0.049 | 1.52 ± 0.098 | 1.67 ± 0.17 | 0.974 (active)
5 | CN(Cc1cnc2nc(N)nc(N)c2n1)c1ccc(C(=O)NC(CCC(=O)O)C(=O)O)cc1 (stereo unspecified) [Prestw-373] | 0.987 ± 0.24 | 0.701 ± 0.04 | 0.87 ± 0.072 | 0.614 ± 0.037 | 1.16 ± 0.19 | 1.01 ± 0.13 | 0.791 (active)
6 | Cl.Cl.Fc1ccc(C(c2ccc(F)cc2)N2CCN(C/C=C/c3ccccc3)CC2)cc1 | 1.06 ± 0.087 | 0.97 ± 0.1 | 1.42 ± 0.3 | 1.06 ± 0.068 | 1.11 ± 0.082 | 1.26 ± 0.14 | 0.999 (active)
7 | Cc1ccc(CCNc2ccccc2C)cn1 | 1.05 ± 0.084 | 0.931 ± 0.11 | 1.2 ± 0.12 | 1 ± 0.067 | 1.35 ± 0.21 | 1.73 ± 0.39 | 0.993 (active)
8 | CCCCc1oc2ccccc2c1C(=O)c1cc(I)c(OCCN(CC)CC)c(I)c1.Cl | 0.471 ± 0.038 | 0.988 ± 0.12 | 1.83 ± 0.34 | 0.55 ± 0.033 | 1.6 ± 0.12 | 1.77 ± 0.15 | 1 (active)
9 | Br.NC(=O)C(c1ccccc1)(c1ccccc1)[C@@H]1CCN(CCc2ccc3c(c2)CCO3)C1 | 0.471 ± 0.18 | 1.25 ± 0.27 | 1.53 ± 0.37 | 0.485 ± 0.015 | 1.15 ± 0.41 | 1.41 ± 0.22 | 0.975 (active)
10 | CCC(c1ccc(O)cc1)C(CC)c1ccc(O)cc1 (stereo unspecified) [Prestw-699] | 0.567 ± 0.043 | 0.883 ± 0.068 | 1.02 ± 0.1 | 0.75 ± 0.13 | 0.84 ± 0.11 | 1.06 ± 0.16 | 0.181 (inactive)
11 | CN(C)CCOC(c1ccccc1)c1ccccc1.Cl | 1.12 ± 0.16 | 1.11 ± 0.089 | 0.985 ± 0.11 | 0.791 ± 0.029 | 1.17 ± 0.1 | 1.03 ± 0.12 | 0.999 (active)
12 | O=c1cc(O)nc(SCc2c(F)c(F)c(F)c(F)c2F)[nH]1 | 1.01 ± 0.08 | 0.913 ± 0.07 | 1.05 ± 0.049 | 0.646 ± 0.066 | 1.01 ± 0.1 | 1.03 ± 0.21 | 1 (active)
13 | CCOC(N)=O | 0.962 ± 0.13 | 1.09 ± 0.24 | 0.948 ± 0.068 | 0.927 ± 0.057 | 1.32 ± 0.28 | 1.02 ± 0.14 | 1.01 (active)
